Hit rate of the full screen: of about 5,500 compounds, about 2,000 (36%) were called active. Another 18% or so got no clear call; they are omitted. No stated cut-off is given here; in the data, active means normalized growth mostly below about 0.91 (no sharp cut-off); inconclusive means no clear call, values can overlap the other calls; inactive means mostly above about 0.92. This is one part of the list.
Experiment: chemical genetic growth profiling, strain panel (AID 1159580);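 further: tested at 20 µM; growth read once vehicle control cultures reached saturation at 30 °C; 1 = growth at the plate median or of vehicle wells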
Details: S. cerevisiae deletion strains, growth OD
[1] = locus YAL013W, strain DEP1, stronger effect = lower value
[2] = locus YBR229C, strain ROT2, stronger effect = lower value
[3] = locus YDL101C, strain DUN1, stronger effect = lower value
[4] = locus YDL134C, strain PPH21, stronger effect = lower value
[5] = locus YDR150W, strain NUM1, stronger effect = lower value
[6] = locus YEL061C, strain CIN8, stronger effect = lower value
[7] = locus YGR078C, strain PAC10, stronger effect = lower value
[8] = locus YHR030C, strain SLT2, stronger effect = lower value
[9] = locus YHR087W, strain rtc3, stronger effect = lower value
[10] = locus YJR043C, strain POL32, stronger effect = lower value
[11] = locus YJR075W, strain HOC1, stronger effect = lower value
[12] = locus YLR039C, strain RIC1, stronger effect = lower value
[13] = locus YLR058C, strain SHM2 (second series), stronger effect = lower value
[14] = locus YLR085C, strain ARP6, stronger effect = lower value
[15] = locus YLR262C, strain YPT6, stronger effect = lower value
[16] = locus YML094W, strain GIM5, stronger effect = lower value
[17] = locus YMR219W, strain ESC1, stronger effect = lower value
[18] = locus YMR263W, strain SAP30, stronger effect = lower value
[19] = locus YNL153C, strain GIM3, stronger effect = lower value
[20] = locus YNL298W, strain CLA4 (second series), stronger effect = lower value
[21] = locus YNL322C, strain KRE1, stronger effect = lower value
[22] = locus YNR030W, strain Alg12, stronger effect = lower value
[23] = locus YPL055C, strain LGE1, stronger effect = lower value
[24] = locus YPL241C, strain CIN2, stronger effect = lower value
[25] = locus YPR135W, strain CTF4, stronger effect = lower value
[26] = locus YAL040C, strain CLN3, stronger effect = lower value
[27] = locus YCL061C, strain MRC1 (second series), stronger effect = lower value
[28] = locus YDR363W, strain ESC2, stronger effect = lower value
[29] = locus YER002W, strain NOP16, stronger effect = lower value
[30] = locus YNL197C, strain WHI3, stronger effect = lower value
[31] = locus YNL224C, strain SQS1, stronger effect = lower value
[32] = locus YOR083W, strain WHI5 (second series), stronger effect = lower value

Measured: normalized growth

CC1C(c2ccccc2)OCCN1CN1C(=O)c2ccccc2C1=O (stereo not given)
inactive: [1] 1.02 | [2] 0.985 | [3] 1.01 | [4] 1.01 | [5] 0.99 | [6] 0.98 | [7] 1.01 | [8] 1.02 | [9] 0.993 | [10] 1.01 | [11] 0.98 | locus YKL190W, strain CNB1, stronger effect = lower value 0.987 | [12] 1.05 | [13] 1 | [14] 0.969 | [15] 1.07 | [16] 0.975 | [17] 0.996 | [18] 0.991 | [19] 0.992 | [20] 1 | [21] 0.993 | [22] 1.01 | [23] 0.991 | [24] 0.98 | [25] 1.06

CCCCCCNC(=O)NCCCCCC
inactive: [1] 0.958 | [2] 0.931 | [3] 0.983 | [4] 0.925 | [5] 0.931 | [6] 0.939 | [7] 0.933 | [8] 0.858 | [9] 0.955 | [10] 0.942 | [11] 0.894 | [14] 0.881 | [16] 0.991 | [18] 0.98 | [19] 0.986 | [20] 0.991 | [22] 0.918 | locus YOL006C, strain TOP1, stronger effect = lower value 0.858 | [23] 0.959 | [24] 0.982 | [25] 0.824
active: [12] 0.76 | [13] 0.933 | [15] 0.723 | [17] 0.924 | [21] 0.914

CCCCCCCCCCCCCCCC(=O)NCCO
active: [31] 0.823
inactive: [26] 1.02 | [27] 1.01 | [28] 1.02 | [29] 1.01 | [11] 1.01 | locus YMR307W, strain GAS1, stronger effect = lower value 1 | [30] 1.03 | [32] 1.02 | [23] 1.02 | [24] 0.999

CC(C)(CO)C(O)C(=O)NCCC(=O)NCCSSCCNC(=O)CCNC(=O)C(O)C(C)(C)CO (stereo not given)
inactive: [8] 0.954 | locus YHR079C, strain IRE1, stronger effect = lower value 0.973 | locus YJL095W, strain BCK1, stronger effect = lower value 0.968 | locus YJR066W, strain TOR1, stronger effect = lower value 0.897 | locus YLR113W, strain HOG1, stronger effect = lower value 0.951 | locus YNL183C, strain NPR1, stronger effect = lower value 0.89 | locus YOR231W, strain MKK1, stronger effect = lower value 0.955 | locus YPL256C, strain CLN2, stronger effect = lower value 0.951

CCCCCCCC/C=C\CCCCCCCC(=O)NCCO
inactive: [1] 1.01 | [26] 1.01 | [27] 1 | [5] 1 | [28] 0.974 | [29] 1.02 | [11] 1 | [18] 0.994 | [19] 0.981 | locus YNL175C, strain NOP13, stronger effect = lower value 0.963 | [30] 0.989 | [31] 1 | [21] 0.978 | [32] 0.999
